Screens deposited in PubChem by National Center for Advancing Translational Sciences (NCATS).
In the library only some 5.7% were active in any assay of this set; here they are far more common.
A549 tox-1 = Nrf2 qHTS screen for inhibitors: counterscreen for cytotoxicity | A549 ARE-Fluc cells, CellTiter-Fluor viability, 18-24 h | Potency, µM (series often up to 46 µM), usual class: inhibitors | 0.16% of 390,000 active | AID 504648, 2011
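A549 ARE-Fluc cells in 5% FBS OPTI-MEM, 5000 cells/well, rested 2 h then exposed to compounds in concentration-response for 18-24 h at 37 °C. Viability by CellTiter-Fluor fluorescence (Ex 405/Em 525) after 30 min; luciferase luminescence (BugLite, 15 min, RT) read afterwards.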
PI4K2A block = qHTS for small molecular inhibitors of PI4K2A; Phosphatidylinositol 4-kinase type 2-alpha (Homo sapiens), Q9BTU6; purified PI4K2A, ADP-Glo luminescence, 1 h; hits give low values; activity change, negative = inhibition, % at 76.9 µM; 0.13% of 420,000 active; in the data active means activity change below about -50%; inconclusive means mostly about -30% to -49%
Target sequence (Q9BTU6 whole entry, looked up): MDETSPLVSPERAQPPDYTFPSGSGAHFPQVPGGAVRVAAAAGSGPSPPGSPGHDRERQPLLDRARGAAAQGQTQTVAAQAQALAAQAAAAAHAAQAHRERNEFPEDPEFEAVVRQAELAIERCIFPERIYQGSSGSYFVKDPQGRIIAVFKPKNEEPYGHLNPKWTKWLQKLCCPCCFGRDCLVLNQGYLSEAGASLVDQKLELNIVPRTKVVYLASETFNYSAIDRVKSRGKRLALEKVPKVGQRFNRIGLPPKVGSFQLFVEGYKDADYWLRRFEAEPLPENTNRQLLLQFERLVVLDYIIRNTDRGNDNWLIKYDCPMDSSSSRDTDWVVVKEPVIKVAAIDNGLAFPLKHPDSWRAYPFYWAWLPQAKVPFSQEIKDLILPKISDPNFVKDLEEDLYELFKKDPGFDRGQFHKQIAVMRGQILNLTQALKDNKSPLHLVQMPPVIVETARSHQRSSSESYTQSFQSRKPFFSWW
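In this quantitative HTS, ADP production by PI4K2A was quantified luminescently after 1 h at ambient temperature; 100 microM adenosine served as plate-quality control.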
Nrf2 block = Nrf2 qHTS screen for inhibitors; AID 504444, 2011; 2.1% of 360,000 active; A549 ARE-Fluc reporter, luciferase luminescence, 18-24 h; Potency, µM (doses to about 46 µM), most hits filed as inhibitors; further: nearly all actives have a fitted effect of over 60% in size
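In this cell-based qHTS, ARE-driven firefly luciferase in A549 cells reports Nrf2 activity; the luminescent signal after BugLite lysis is the measured value, with a prior CellTiter-Fluor read for cell health.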
KB-3-1 tox = qHTS assay for MDR1-selective chemotherapeutics: Primary screen using the parental adenocarcinoma cell KB-3-1. KB-3-1 viability, CellTiter-Glo ATP luminescence, 72 h. 1.4% of 400,000 active. AID 1347075, 2019. Potency, µM (top dose mostly 46.1 µM), most hits filed as cytotoxic; further: nearly all actives have a fitted effect of over 60% in size
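Cytotoxicity in the drug-sensitive parental line KB-3-1 was scored as loss of CellTiter-Glo luminescence following 72 h incubation with compound. Values come from curve fitting of normalized concentration-response data.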
KB-V1 cytotox = qHTS assay for MDR1-selective chemotherapeutics: Primary screen using the drug-selected MDR subline cells KB-V1. KB-V1 MDR cells viability, CellTiter-Glo, 72 h. Potency, µM (highest dose often 46.1 µM), actives largely listed as cytotoxic. 3.4% of 400,000 active; further: nearly all actives have a fitted effect of over 60% in size
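Potencies derive from concentration-effect curves fitted to normalized luminescence (CellTiter-Glo) of KB-V1 cells treated for 72 h at 37 degrees C in phenol-red-free DMEM containing 10% FBS.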
Giardia kill = Small Molecules that selectively kill Giardia lamblia: qHTS | Giardia lamblia trophozoite viability | AID 540267, 2011 | activity change, % at 7.66 µM, hits read low | 0.15% of 340,000 active; in the data active means activity change below about -80%; inconclusive means between about -30% and that limit;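 further: parasites exposed to compound for two days anaerobically before the ATP read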
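Media and compound were dispensed first, then trophozoites at 100 cells/well; plates sat 48 hrs at 37 deg C without oxygen before ATP luminescence reagent was added and read after 15-30 min at room temperature.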
FLuc counter 3 = Nrf2 qHTS screen for inhibitors: Purified Fluc Biochemical Counterscreen for Hit Validation | shares compounds with Nrf2 block | purified firefly luciferase, luminescence inhibition | Potency, µM (titrated, usually from 57.5 µM), actives largely listed as inhibitors | 4% of 1,400 active; further: nearly all actives have a fitted effect of over 65% in size
A549 tox-2 = Nrf2 qHTS screen for inhibitors: A549 ARE-Fluc Cytotoxicity Counterscreen for Hit Validation; 2% of 1,400 active; A549 ARE-Fluc cells, cytotoxicity counterscreen; Potency, µM (top dose mostly 46.1 µM), hits mostly inhibitors; shares compounds with Nrf2 block; AID 720523, 2013;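 further: cells exposed to compounds for 18 to 24 hours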
Nrf2 ARE inh = Nrf2 qHTS screen for inhibitors: Nrf2 A549 ARE-Fluc Confirmation Assay for Hit Validation; shares compounds with Nrf2 block; A549 ARE-firefly luciferase reporter, luminescence; Potency, µM (highest dose often 46.1 µM), most hits filed as inhibitors; 74% of 1,400 active; further: nearly all actives have a fitted effect of over 65% in size
Each line names hits and unclear results; the compound was inactive in the other large screens (follow-up assays come after a bar, where shown). Unless noted, the call rests on the fitted dose curve; in most records, active means well fitted curve in the direction sought with a large enough effect; inconclusive means small, poorly fitted or top-dose-only effect, or another doubt; inactive means no such curve, though single readings can be large; an effect the other way counts as inactive or inconclusive.

Cc1ccc(NS(=O)(=O)c2ccc3c(ccn3C)c2)cc1C	Nrf2 block inconclusive (no result: PI4K2A block, KB-3-1 tox, KB-V1 cytotox, Giardia kill)
O=C(CSc1ncnc2c1cnn2-c1ccc(F)cc1)NC1CCCC1	Nrf2 block 5.17µM, KB-3-1 tox inconclusive, KB-V1 cytotox inconclusive | FLuc counter 3 inactive | A549 tox-2 inactive | Nrf2 ARE inh inconclusive
O=C(Nc1ncc(Cc2cccc(C(F)(F)F)c2)s1)c1ccc(-c2cccc([N+](=O)[O-])c2)o1	Nrf2 block 2.59µM, KB-V1 cytotox inconclusive | FLuc counter 3 inactive | A549 tox-2 inactive | Nrf2 ARE inh 5.17µM
CCOC(=O)c1cnc2ccc(OCC)cc2c1NCCc1ccc(OC)c(OC)c1	Nrf2 block 3.7µM (no result: KB-3-1 tox, KB-V1 cytotox, Giardia kill) | FLuc counter 3 inactive | A549 tox-2 inconclusive | Nrf2 ARE inh 13µM
COc1cccc(CN(C)C(=O)c2cccc(S(=O)(=O)N3CCN(c4ccccc4)CC3)c2)c1OC	A549 tox-1 inconclusive, Nrf2 block 7.31µM, KB-3-1 tox inconclusive | FLuc counter 3 inactive | A549 tox-2 inconclusive | Nrf2 ARE inh 0.116µM
CCn1ncc(/C=C/C(=O)Nc2c(C)nn(Cc3ccc(Cl)cc3Cl)c2C)c1C	A549 tox-1 inconclusive, Nrf2 block 5.8µM | FLuc counter 3 inactive | A549 tox-2 inactive
COc1ccc(N2CCN(C(=O)c3nn(-c4ccc(C)cc4)c(=O)n(C)c3=O)CC2)cc1	none (no result: Nrf2 block, Giardia kill)
CS(=O)(=O)N1CCCc2cc(C(=O)Nc3cccc(C(F)(F)F)c3)ccc21	Nrf2 block 9.2µM (no result: KB-3-1 tox, KB-V1 cytotox, Giardia kill) | FLuc counter 3 inconclusive | A549 tox-2 inactive | Nrf2 ARE inh inconclusive
CC1Cc2cc(S(=O)(=O)N3CCN(c4ccc(Cl)cc4)CC3)ccc2N1C(=O)C1CC1 (centres undefined)	Nrf2 block 7.3µM, KB-3-1 tox inconclusive | FLuc counter 3 inactive | A549 tox-2 inactive | Nrf2 ARE inh 8.2µM
COC(=O)[C@@]1(Cc2ccc(OC)cc2)[C@H]2c3cc(C(=O)N4CCCC4)n(CCO)c3C[C@H]2CN1C(=O)c1ccccc1	none
Cc1ccc(S(=O)(=O)N2CCOC2CNC(=O)C(=O)NCCc2ccccc2)cc1 (centres undefined)	KB-3-1 tox inconclusive, KB-V1 cytotox inconclusive
CC(=O)OCC(=O)C1(O)CCC2C3CCC4=CC(=O)CCC4(C)C3C(O)CC21C (centres undefined)	Nrf2 block 0.146µM | FLuc counter 3 inactive | A549 tox-2 inactive | Nrf2 ARE inh 0.184µM
Cc1nnc(SCC(=O)N(C)CC(=O)Nc2ccc(F)cc2)n1Cc1ccccc1	none
c1ccc(-c2nc(SCC3CCCCO3)n[nH]2)cc1 (centres undefined)	KB-3-1 tox inconclusive (no result: A549 tox-1, PI4K2A block, Nrf2 block, Giardia kill)
CC(=O)c1c(C)[nH]c(C(=O)OCC(=O)Nc2ccccc2Cl)c1C	Nrf2 block 5.8µM, KB-3-1 tox 20.6µM, KB-V1 cytotox 4.61µM | FLuc counter 3 inactive | A549 tox-2 inactive | Nrf2 ARE inh 5.8µM
CN(c1cccc(NC(=O)CN(c2ccc(C34CC5CC(CC(C5)C3)C4)cc2)S(C)(=O)=O)c1)S(C)(=O)=O	A549 tox-1 inconclusive, Nrf2 block 7.31µM, KB-3-1 tox inconclusive, KB-V1 cytotox 18.4µM | FLuc counter 3 inactive | A549 tox-2 inconclusive | Nrf2 ARE inh 20.6µM
COc1ccc(S(=O)(=O)n2nc(OC(=O)c3ccc(C)cc3)cc2N)cc1	Nrf2 block 0.58µM | FLuc counter 3 inactive | A549 tox-2 inactive
COc1ccc(CCNC(=O)CCN2C(=O)COc3ccc(C)cc32)cc1OC	KB-V1 cytotox inconclusive
Nc1c(-c2ccccc2)cc[nH]c1=O	none (no result: PI4K2A block, KB-3-1 tox, KB-V1 cytotox, Giardia kill)
O=C(NC(c1ccco1)c1cc(Cl)c2cccnc2c1O)c1cccs1 (centres undefined)	KB-V1 cytotox inconclusive (no result: A549 tox-1, PI4K2A block, Nrf2 block, Giardia kill)
CCCCCCCC(=O)OCC(=O)[C@@]1(O)CC[C@H]2[C@@H]3CCC4=CC(=O)CC[C@]4(C)[C@H]3[C@@H](O)C[C@@]21C	Nrf2 block 0.461µM | FLuc counter 3 inactive | A549 tox-2 inactive | Nrf2 ARE inh 0.326µM
O=C(O)C1CCCN1c1nc(-c2ccc(Cl)c(Cl)c2)cc(C(F)(F)F)n1 (centres undefined)	Nrf2 block 7.3µM, KB-3-1 tox inconclusive, KB-V1 cytotox inconclusive | FLuc counter 3 inactive | A549 tox-2 inactive
Oc1cccc2c(CC(O)c3c[nH]c4ccccc34)ccnc12 (centres undefined)	KB-3-1 tox 0.73µM, KB-V1 cytotox inconclusive (no result: A549 tox-1, PI4K2A block, Nrf2 block, Giardia kill) | FLuc counter 3 inactive | A549 tox-2 inactive | Nrf2 ARE inh 4.1µM
CCOC(=O)Cc1csc(NC(=O)c2cccc(OC)c2)n1	none
COc1ccc(C2Nc3ccccc3C(=O)N2c2ccc(Cl)cc2)cc1COc1ccc(NC(C)=O)cc1 (centres undefined)	Nrf2 block inconclusive, KB-3-1 tox inconclusive (no result: PI4K2A block)
COc1cc(NC(=O)CSc2nnc3n2C(C)(C)Cc2ccccc2-3)cc(OC)c1	Nrf2 block inconclusive
COC(=O)c1sccc1NC(=O)c1ccc(C)o1	none
CSc1nc2nc3c(cc2c(=O)n1-c1ccccc1C)CCCC3	A549 tox-1 inconclusive, Nrf2 block 5.8µM, KB-3-1 tox inconclusive, KB-V1 cytotox inconclusive, Giardia kill inconclusive | FLuc counter 3 inactive | A549 tox-2 inactive
Cc1cc(/C=C2/SC(=S)N(c3ccc([N+](=O)[O-])cc3)C2=O)c(C)n1-c1cccnc1	A549 tox-1 inconclusive, Nrf2 block 6.51µM, KB-3-1 tox inconclusive, Giardia kill inconclusive | FLuc counter 3 inactive | A549 tox-2 inactive
CCOC(=O)N1CCN(C(=O)C[C@H]2C[C@@]3(C(=O)OC)C(=C[C@H](C(C)(C)C)O[C@@H]3C)N(Cc3ccco3)C2=O)CC1	none (no result: A549 tox-1, Nrf2 block, KB-3-1 tox, KB-V1 cytotox, Giardia kill)
COc1ccc(C(=O)NC(=S)NNC(=O)c2cnccn2)cc1	A549 tox-1 inconclusive, Nrf2 block inconclusive, KB-3-1 tox inconclusive | FLuc counter 3 inconclusive | A549 tox-2 inactive | Nrf2 ARE inh 5.8µM
CCN(CC(=O)Nc1c(F)cccc1F)C(=O)c1cc(S(=O)(=O)N(CC)CC)ccc1N1CCCCC1	Nrf2 block 8.2µM | FLuc counter 3 inactive | A549 tox-2 inactive | Nrf2 ARE inh 10µM
